Results on 67 compounds are retold here after PubChem BioAssay AID1942 (Johns Hopkins Ion Channel Center, 2009).

Hit rate of the full screen: of about 2,400 compounds, about 580 (24%) were called active. The list is a sample of the results. Values without a mark were called inactive.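 Rule for the calls: active = activity change at or above the mean plus 3 SD of buffer wells without dofetilide, per plate; inactive = the rest.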

Sequence of Potassium voltage-gated channel subfamily KQT member 2 (Rattus norvegicus) (O88943 whole entry, looked up): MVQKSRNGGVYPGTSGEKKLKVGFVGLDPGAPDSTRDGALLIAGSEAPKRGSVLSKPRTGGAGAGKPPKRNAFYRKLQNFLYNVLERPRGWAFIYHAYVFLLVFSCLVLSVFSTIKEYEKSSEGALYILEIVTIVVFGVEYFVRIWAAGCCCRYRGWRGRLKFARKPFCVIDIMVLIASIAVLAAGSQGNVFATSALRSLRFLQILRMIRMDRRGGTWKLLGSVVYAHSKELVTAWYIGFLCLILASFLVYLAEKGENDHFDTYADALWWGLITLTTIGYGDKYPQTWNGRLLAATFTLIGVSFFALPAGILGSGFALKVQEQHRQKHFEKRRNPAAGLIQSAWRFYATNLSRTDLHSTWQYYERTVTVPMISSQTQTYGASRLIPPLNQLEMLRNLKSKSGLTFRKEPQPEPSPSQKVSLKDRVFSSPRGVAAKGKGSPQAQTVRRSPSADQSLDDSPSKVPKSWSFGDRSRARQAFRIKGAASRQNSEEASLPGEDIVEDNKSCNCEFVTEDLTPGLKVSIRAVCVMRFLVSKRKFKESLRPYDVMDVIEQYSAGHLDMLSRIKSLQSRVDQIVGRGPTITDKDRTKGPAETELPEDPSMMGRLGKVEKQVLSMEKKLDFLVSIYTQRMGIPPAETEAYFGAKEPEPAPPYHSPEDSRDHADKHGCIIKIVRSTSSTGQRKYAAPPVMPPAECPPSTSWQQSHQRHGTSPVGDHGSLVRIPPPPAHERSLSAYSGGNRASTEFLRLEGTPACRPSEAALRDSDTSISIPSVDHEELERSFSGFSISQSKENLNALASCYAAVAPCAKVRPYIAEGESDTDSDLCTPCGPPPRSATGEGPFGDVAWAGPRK

The test has as its target Potassium voltage-gated channel subfamily KQT member 2 (Rattus norvegicus) (UniProt O88943). In words: rat KCNQ2 channel activation by compounds alone, confirmation, counter-screen for hERG block protector project, cell-based, CHO, FluxOR thallium flux (AID 1942).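 Note: normalized value minus buffer-control mean plus three SD of buffer wells.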 To be noted: CHO-KCNQ2 cells, FluxOR thallium flux fluorescence; at 10 µM; hits give high values. (In general: A counterscreen serves to expose hits that act by an unwanted route or on another target.)
For `COc1ccccc1-n1cnc2sc(C)c(C)c2c1=O`, the activity change, less the hit threshold was -17.7%. Under `CCCCC1C2=C(CCCC2=O)OC2=C1C(=O)CCC2` stands -25.6%. The value for `CN(CC(=O)Nc1ccc(Cl)cc1)C(=O)c1cccc(S(=O)(=O)NCc2ccccc2)c1` was -17.3%; that for `FC(F)(F)c1cnc2c(c1)[nH]c(=S)n2-c1ccc(Cl)cc1` was -2.4%; that for `O=C(NC(=S)Nc1cccc(Cl)c1N1CCCCC1)c1ccco1` was -12.3%. Under `CCOC(=O)C1=C(N)Oc2cc(O)ccc2C1c1cccnc1` (configuration not stated) stands -24.7%; under `O=C1c2ccccc2C(=O)N1Cc1cc(-c2ccccc2Cl)no1`, -14.4%. `CC(C)(C)c1nc(SCC(=O)N2CCCC2)c2ccccc2n1`: the activity change, less the hit threshold was -0.3%. Take `O=C(NC(=S)Nc1nc2ccccc2s1)c1cccs1`: the activity change, less the hit threshold was 7.1% (active). Under `CC(NC(=O)c1ccncc1)C(C)(C)C` (configuration not stated) stands 2.9% (active); under `C/C(CCC12CC3CC(CC(C3)C1)C2)=N\NC(N)=S`, -17.2%; under `COc1cc(C(=O)NCc2ccc(-c3nc4ccccc4o3)cc2)cc(OC)c1OC`, -13.9%.

For `Cc1cnc(C(=O)Nc2nccs2)cn1`, the activity change, less the hit threshold is -18.4%.

Consider `COc1cccc(C=Nc2cc(C)cc(C)c2)c1O`, for which the activity change, less the hit threshold was 10% (active). The value for `S=c1[nH]c2ccc(Cl)cc2s1` was 101% (active); that for `CN(C1=C(NC(=O)c2ccccc2)C(=O)c2ccccc2C1=O)C1CCS(=O)(=O)C1` (configuration not stated) was -3.2%.

For the compound `Cc1ccc(C(=O)NC(=S)N(C)C2CCCCC2)cc1Br`, the activity change, less the hit threshold was 2.9% (active). Turning to `O=C(Nc1ccc(Cl)c(Cl)c1)Nc1nnc(CSc2ccccc2)s1`, the activity change, less the hit threshold was -5.4%. The value for `O=C(CN1CCN(c2ccc(Cl)cc2)CC1)Nc1ccc(F)cc1` was -21.6%; that for `Cc1cc(C)cc(N(C(=O)c2cc3ccccc3oc2=O)C2C=CS(=O)(=O)C2)c1` (configuration not stated) was -12.7%. Under `S=c1[nH]nc(Nc2ccc(Cl)cc2)s1` stands -19.3%; under `Cc1ccc(-c2cccc(C3CC=CC4C3C(=O)N(Cc3ccccc3)C4c3ccc4ccccc4c3)c2)cc1` (configuration not stated), -15.4%; under `COc1ccc(/C=N/NC(=O)c2ccncc2)cc1CN1CCCc2ccccc21`, -22.8%. On to `Cc1cccc(NC(=S)N/N=C2/CCCCc3ccccc32)c1`, for which the activity change, less the hit threshold was -20.4%.

For `NC(=O)c1nn2c(C(F)(F)F)cc(-c3ccccc3)nc2c1Br`, the activity change, less the hit threshold is -18.2%. Under `COc1ccc(C(=O)O/N=C(\N)c2ccccn2)cc1[N+](=O)[O-]` stands -10.2%; under `COC(=O)CNc1nc(Cl)nc(Nc2ccc(C)cc2)n1`, -22.2%.

For the compound `CCC(=O)N(CC)c1nc(-c2ccc(OC)cc2)cs1`, the activity change, less the hit threshold was 30.9% (active). Under `CC(=O)N(C1=C(N)C(=O)c2ccccc2C1=O)C(C)C` stands -9.1%. Under `CC(C)Sc1nc2ccccc2n2cnnc12` stands -12.8%.

`COc1ccc(CC(=O)Nc2ccccc2Oc2ccccc2)cc1`: the activity change, less the hit threshold was -0.3%.

`CNC(=O)c1cc(C(=O)c2ccc(F)cc2C(F)(F)F)c[nH]1`: the activity change, less the hit threshold was -11.8%. In the case of `CCO/C=C1\N=C(c2ccc(F)cc2)OC1=O`, the activity change, less the hit threshold was -13.2%.

As to `Cn1c(CNC(=O)c2ccccc2F)nnc1SCc1nc2ccccc2c(=O)[nH]1`, the activity change, less the hit threshold is -4.7%. The value for `CCOC(=O)c1sc(NC(=S)NC(=O)c2ccc(OC)cc2)nc1C` was -10.9%; that for `O=c1c2ccccc2nc(-c2cccc(Cl)c2)n1O` was 28.8% (active). The value for `O=C(NCc1ccc(Cl)cc1)C1CCN(S(=O)(=O)c2cccc3nonc23)CC1` was -10%; that for `Oc1c(N=NC(=S)Nc2ccccc2F)c2ccccc2n1Cc1ccccc1F` was -12.8%. Under `O=C(COc1ccc([N+](=O)[O-])cc1)Nc1cccnc1` stands -27.2%; under `COc1ccc(-n2c(=S)[nH]c3ccccc3c2=S)cc1`, -7.3%; under `O=C(N/N=C/c1ccc2cccc(OCc3ccccc3)c2n1)c1ccc(Br)cc1`, -9.5%.

In the case of `Cc1ccc(C)c2sc(NC(=O)c3nc4ccccc4s3)nc12`, the activity change, less the hit threshold is -7.3%.

Take `COc1ccc(C)cc1NC(=O)Nc1ccc(C(=O)N2CCCC2)cc1`: the activity change, less the hit threshold was -13.8%. The value for `N#CC(=C1SC=CS1)c1nc(-c2ccccc2)cs1` was -21.5%; that for `Cc1ccc(S(=O)(=O)Nc2ccc(O)c3ccccc23)c(C)c1` was -27%.

With `CS(=O)(=O)N(CCc1ccccc1)CC(=O)N1CCN(c2ccc(F)cc2)CC1`, the activity change, less the hit threshold was -26.1%. The value for `CCCCCCc1c(O)nc(SCC(=O)O)[nH]c1=O` was -23.9%.

For `Cc1ccc(N2CCN(C(=O)N3CCCC3)CC2)cc1C`, the activity change, less the hit threshold is 3.3% (active). Under `O=C(O)C/C(=C\c1cc(Br)cs1)c1nc2ccccc2o1` stands -8.4%; under `Cc1ccccc1Cc1c(C)nc2c(C(=O)NCc3ccc4c(c3)OCO4)cnn2c1C`, -18.7%; under `Cc1ccc(NC(=O)c2ccc3c(c2)OCO3)cc1Cl`, -14.7%. Under `O=C(NC(=S)N1CCN(C/C=C/c2ccccc2)CC1)c1ccc(Cl)nc1` stands 7.4% (active); under `Cc1ccc(C(=O)NC(=S)Nc2ccccc2C(F)(F)F)cc1`, -24.5%. The value for `Cc1ccc(C(=O)COC(=O)C2CCC2)cc1` was 2.2% (active); that for `CCC(=O)Nc1cc(=O)[nH]c2ncnn12` was -13.1%. `COc1ccc(NC(=O)CCN2C(=O)C3C4C=CC(C4)C3C2=O)cc1` (configuration not stated): the activity change, less the hit threshold is -21.1%.

Consider `CC(C)C(=O)Nc1c(-c2ccccc2F)c(=O)c2ccccc2n1C`, for which the activity change, less the hit threshold was -21.5%. Regarding `CC(=O)c1cccc(NC(=O)NCc2cccs2)c1`, the activity change, less the hit threshold was -14.9%. The value for `COc1ccc(Cl)cc1N(C)C(=O)CCNC(=O)Cn1cnc2ccccc2c1=O` was -14.6%.

Consider `Cc1ccc(-c2n[nH]c(=S)nc2-c2ccc(C)cc2)cc1`, for which the activity change, less the hit threshold was -7.1%. Turning to `O=C(NC(=S)N1CCN(Cc2ccc3c(c2)OCO3)CC1)c1ccc(Cl)cc1`, the activity change, less the hit threshold was 36.3% (active). For `CCC(C)(C)C1CCc2c(sc(NC(=O)c3ccccc3C(=O)O)c2C#N)C1` (configuration not stated), the activity change, less the hit threshold was 38.4% (active). The value for `COC(=O)c1ccc(NC(=S)NC(=O)c2cc(-c3ccccc3)nc3ccccc23)cc1` was 1.1% (active); that for `Cc1ccc(NC(=O)c2c([N+](=O)[O-])c(C(C)(C)C)nn2C)cc1` was -17.2%. Under `O=[N+]([O-])c1ccc(-c2ccc(/C=N/n3cnnc3)o2)c(Br)c1` stands -11.4%; under `CC(C)(C)c1ccccc1NC(=S)NC1CCCC1`, -7.6%. Under `COCCN1C(=O)C(=O)/C(=C(/O)c2ccc(S(=O)(=O)N3CCOCC3)cc2)C1c1ccc(OC)c(OC)c1` (configuration not stated) stands -17.7%.
